Here are results for 26 compounds from PubChem BioAssay.

The structures appear in SMILES notation.

A short description of this experiment: RPMI8226 myeloma cell viability, profiling panel, resazurin fluorescence, basal, 24 h, PK04 Diversity Set (AID 1180).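 Also: RPMI8826 multiple myeloma cell line at 5000 cells per well; test concentration not given here.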 The following applies: higher = more signal. (In general: Alamar Blue is a resazurin reagent that responds to reducing activity.)
As for `O=C1C2C=CC(C(O)Cc3ccccc3)N(n3cnnc3)C2C(=O)N1Cc1ccccc1` (stereo unspecified), the z-score is -1.05.

In turn, `Cc1ccc(S[C@]2(C(=O)NCCCN(C)C)CC(=O)N(Cc3ccccc3C(F)(F)F)[C@@H]2c2ccc(CO)cc2)cc1` showed a z-score of 0.119.

Compound `COc1cc(C(O)C2C=CC3C(=O)NC(=O)C3N2Nc2ccccn2)cc(OC)c1OC` (stereo unspecified) displayed a z-score of -2.04.

The compound `C=CCNC(=O)[C@H]1[C@@H]2C(=O)O[C@@H](c3ccccc3)[C@@H](c3ccccc3)N2[C@@H](c2ccccc2OCCO)[C@]12C(=O)Nc1ccc(C#CCC(C(=O)OC)C(=O)OC)cc12` showed a z-score of -7.24.

Consider `COCCOC(=O)N1C(=O)[C@@]2(c3cc(C#CCNC(N)=O)ccc31)[C@H](C(=O)N1CCN(c3ncccn3)CC1)[C@H]1C(=O)O[C@H](c3ccccc3)[C@H](c3ccccc3)N1[C@@H]2c1ccc(OCCO)cc1`, for which the z-score was -0.83.

`CCOC(=O)C[C@H]1[C@H](OC(=O)c2ccc(C(=O)c3ccccc3)cc2)[C@@H](NC(=O)c2ccc3ccccc3c2)c2cc(OCCCO)ccc2N1C(=O)Cc1ccc(OC)cc1` came in with a z-score of 0.287.

In turn, `C[C@H]1NC(=O)[C@@]23C(=O)N[C@@H](Cc4ccccc4)C2[C@H](C)[C@@]2(C)O[C@H]2C3/C=C/C/C=C\CNC(=O)[C@@H]2CCCN2C1=O` (stereo partly specified) showed a z-score of 1.14.

With `C=C(CCCC)/C(=C/C[C@@H](OC(=O)c1ccncc1)c1ccc(OCCO)cc1)c1cc(C(=O)OC)ccc1OC`, the z-score amounted to 0.572.

`CN1C(=O)C2C=CC(C(O)c3ccc([N+](=O)[O-])cc3)N(N3CCCCC3)C2C1=O` (stereo unspecified) returned a z-score of -0.85.

With `CC(C)C(=C=CC[C@H](O)c1ccc(OCCO)cc1)CCO`, the z-score is -0.0148.

Take `C[C@H]1C2[C@H](Cc3ccccc3)NC(=O)[C@]23C(=O)N[C@H](Cc2ccccc2)C(=O)N2CCC[C@H]2C(=O)NC/C=C\C/C=C/C3[C@@H]2O[C@]12C` (stereo partly specified): the z-score came to 1.19.

As to `CN(C)CCCCCCNC(=O)[C@H]1C[C@H]2C(=O)N[C@@H](CCCCN)C(=O)N2[C@H]1c1cccc(OCCO)c1`, the z-score is -0.614.

As for `C=CCC(OC(C)=O)[C@@H]1[C@@H](N(Cc2cc3ccccc3o2)C(=O)c2cccc3ccccc23)c2cc(OCCCO)ccc2N1C(=O)c1ccc(-c2ccccc2)cc1` (stereo partly specified), the z-score turned out to be 0.03.

The compound `COC(=O)[C@@]1(Cc2ccc(OC)cc2)[C@H]2c3cc(C(=O)N4CCCC4)n(Cc4ccc(O)c(OC)c4)c3C[C@H]2CN1C(=O)c1ccccc1` yielded a z-score of -2.77.

The compound `COC(=O)[C@@]1(Cc2ccc(OC)cc2)[C@H]2c3cc(C(=O)N4CCCC4)n(Cc4ccc(C)c(F)c4F)c3C[C@H]2CN1C(=O)c1ccccc1` yielded a z-score of -1.59.

The compound `C=CCOC(=O)[C@H]1[C@@H]2C(=O)O[C@@H](c3ccccc3)[C@@H](c3ccccc3)N2[C@@H](c2ccc(OCCOC(=O)[C@@H]3C[C@@H]4C(=O)N[C@@H](CCCCNC(C)=O)C(=O)N4[C@@H]3c3ccc(O)cc3)cc2)[C@]12C(=O)Nc1ccccc12` yielded a z-score of -0.407.

Take `COC(=O)[C@@]1(Cc2ccc(OC)cc2)[C@H]2c3cc(C(=O)N(C)C)n(Cc4ccc(S(C)(=O)=O)cc4)c3C[C@H]2CN1C(=O)c1ccccc1`: the z-score was determined as 0.766.

In turn, `CC(C)=CCN[C@H](CO)c1ccccc1` registered a z-score of -0.974.

Consider `COC(=O)[C@@]1(Cc2ccc(F)cc2)[C@H]2c3cc(C(=O)N4CCCC4)n(Cc4ccc(S(C)(=O)=O)cc4)c3C[C@H]2CN1C(=O)c1ccccc1`, for which the z-score is -0.948.

With `COc1ccc(C#Cc2ccc3c(c2)[C@]2(C(=O)N3)[C@H](C(=O)Nc3nc4ccccc4s3)[C@H]3C(=O)O[C@H](c4ccccc4)[C@H](c4ccccc4)N3[C@@H]2c2ccc(O)cc2)cc1`, the z-score turned out to be 0.338.

`[N-]=[N+]=Nc1ccccc1[C@H]1OC(c2ccc(OCCCO)cc2)=N[C@@]1(CCS(=O)(=O)c1ccccc1)C(N)=O` registered a z-score of 0.187.

`CC(C)c1ccc(NN2C(C(O)c3ccc(B(O)O)cc3)C=CC3C(=O)N(c4ccccc4)C(=O)C32)cc1` (stereo unspecified): the z-score is -0.948.

Turning to `COC(=O)[C@@]1(Cc2ccc(F)cc2)[C@H]2c3cc(C(=O)N(C)C)n(Cc4ccccc4)c3C[C@H]2CN1C(=O)c1ccccc1`, the z-score was -2.86.

`[N-]=[N+]=Nc1ccccc1[C@@H]1OC(c2ccc(OCCCO)cc2)=N[C@]1(Cc1ccccc1)C(=O)N1CCOCC1`: the z-score is -1.58.

`CN(C)C(=O)[C@]1(Cc2ccccc2N=[N+]=[N-])N=C(c2ccc(OCCCO)cc2)O[C@@H]1c1ccccc1N=[N+]=[N-]`: the z-score is -3.87.

As for `CC(C)NC(=O)[C@@]1(c2ccc([N+](=O)[O-])cc2)CC(=O)N(C2CCCCC2)[C@@H]1c1ccc(CO)cc1I`, the z-score came to 0.636.
